Assay results taken from PubChem BioAssay (Tox21).
Records with an inconclusive call do not appear. Calls of active or inactive are those of the source. Calls follow the shape of the full dose curve.

molecular target: Progesterone receptor (Homo sapiens) (UniProt P06401); assay: qHTS assay to identify small molecule agonists of the progesterone receptor (PR) signaling pathway (AID 1346784); details: PR-UAS-bla HEK293T, beta-lactamase FRET ratio, 16 h; series mostly up to 92.4 µM; activation: at the top concentration; also: nearly all actives have a fitted effect of over 30% in size
Sequence (P06401 whole entry, looked up): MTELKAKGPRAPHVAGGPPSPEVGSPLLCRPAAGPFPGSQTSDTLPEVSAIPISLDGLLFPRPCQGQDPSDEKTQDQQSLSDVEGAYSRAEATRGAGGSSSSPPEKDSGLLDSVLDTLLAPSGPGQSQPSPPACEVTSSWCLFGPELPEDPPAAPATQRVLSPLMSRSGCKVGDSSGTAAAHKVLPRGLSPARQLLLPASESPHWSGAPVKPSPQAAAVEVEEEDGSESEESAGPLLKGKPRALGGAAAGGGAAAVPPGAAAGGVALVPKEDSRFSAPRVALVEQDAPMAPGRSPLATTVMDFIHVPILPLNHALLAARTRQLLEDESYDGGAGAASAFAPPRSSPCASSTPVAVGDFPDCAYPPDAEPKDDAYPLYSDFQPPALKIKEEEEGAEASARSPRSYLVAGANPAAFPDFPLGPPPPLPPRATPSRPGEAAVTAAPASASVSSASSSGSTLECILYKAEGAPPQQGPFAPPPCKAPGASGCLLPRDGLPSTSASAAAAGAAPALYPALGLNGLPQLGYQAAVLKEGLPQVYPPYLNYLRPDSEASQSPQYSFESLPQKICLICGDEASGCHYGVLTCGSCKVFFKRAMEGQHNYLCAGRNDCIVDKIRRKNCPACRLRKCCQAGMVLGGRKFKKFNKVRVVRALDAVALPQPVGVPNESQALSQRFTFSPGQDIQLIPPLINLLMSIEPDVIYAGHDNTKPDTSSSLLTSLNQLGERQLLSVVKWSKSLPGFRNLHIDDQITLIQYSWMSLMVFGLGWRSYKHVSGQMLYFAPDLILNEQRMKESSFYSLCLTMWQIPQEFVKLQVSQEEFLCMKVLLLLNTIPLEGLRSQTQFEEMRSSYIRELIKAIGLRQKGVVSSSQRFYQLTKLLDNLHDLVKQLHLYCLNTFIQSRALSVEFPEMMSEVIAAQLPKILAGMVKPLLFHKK
Description: U.S. Tox21 Program National Center for Advancing Translational Sciences [NCATS] NIH Chemical Genomics Center [NCGC] U.S. Environmental Protection Agency [EPA] National Institutes of Environmental Health Sciences [NIEHS] National Toxicology Program [NTP] U.S. Food and Drug Administration [FDA] […] Endocrine disrupting chemicals (EDCs) and their interactions with steroid hormone receptors like PR causes disruption of normal endocrine function. To identify the compounds that activate PR signaling, a PR-UAS-bla GripTite cell line i.e. PR-UAS-bla HEK 293T (Invitrogen, Carlsbad, CA, USA) containing a beta-lactamase reporter gene under the control of an Upstream Activator Sequence (UAS) was used to screen Tox21 10K compound library.
Tox21 Assay Protocol Summary: PR-UAS-bla HEK 293T cells were dispensed at 3,000 cells/5 uL of assay medium containing 2% charcoal stripped FBS per well into black wall/clear-bottom 1536-well plates using a Multidrop Combi (ThermoFisher Scientific, Waltham, MA) dispenser. After the assay plates were incubated at a 37C and 5% CO2 for 6hr, 23 nL of compounds dissolved in DMSO, positive controls or DMSO only was transferred to the assay plate by a Pintool station (Kalypsys, San Diego, CA). The plates were incubated at 37C and 5% CO2 for 16hr. Then 1 uL of LiveBLAzer B/G FRET substrate was added using a BioRAPTR FRD (Flying Reagent Dispenser, Aurora Discovery, San Diego, CA). After the plates were incubated at room temperature for 2 hours, fluorescence intensity was measured by an Envision plate reader (PerkinElmer, Shelton, CT).
% is scaled to controls: 0 for no effect and ±100 for the full control effect.

Structure (SMILES) | activation
CC(CC=O)CC(C)(C)C (stereo not given) | -2.27% (inactive)
CC(=O)Oc1cccc(C)c1 | 3.23% [at 42.5 µM] (inactive)
CCCOC(=O)CC | -3.42% (inactive)
C=COCC1CCC(COC=C)CC1 (stereo not given) | 0.39% (inactive)
CN(C)CCN(C)CCN(C)C | 0.447% (inactive)
CCC(=O)OCc1ccccc1 | 0.682% (inactive)
O=S(=O)(O)c1cccc2ccccc12 | 0.352% (inactive)
CO[Si](C)(OC)c1ccccc1 | 2.86% (inactive)
CC[C@H]1OC(=O)[C@H](C)[C@@H](O[C@H]2C[C@@](C)(OC)[C@@H](O)[C@H](C)O2)[C@H](C)[C@@H](O[C@@H]2O[C@H](C)C[C@H](N(C)C)[C@H]2O)[C@](C)(OC)C[C@@H](C)C(=O)[C@H](C)[C@@H](O)[C@]1(C)O | 0.372% (inactive)
CCCc1ncc(C[n+]2ccccc2C)c(N)n1 | -0.486% [at 42.5 µM] (inactive)
NCCCC[C@H](N[C@@H](CCc1ccccc1)C(=O)O)C(=O)N1CCC[C@H]1C(=O)O | 1.35% [at 42.5 µM] (inactive)
CC[N+](CC)(CC(=O)Nc1c(C)cccc1C)Cc1ccccc1 (tested in a mixture with another compound) | 2.45% [at 42.5 µM] (inactive)
Cc1ccc(C(=O)Nc2ccc(S(=O)(=O)O)c3cc(S(=O)(=O)O)cc(S(=O)(=O)O)c23)cc1NC(=O)c1cccc(NC(=O)Nc2cccc(C(=O)Nc3cc(C(=O)Nc4ccc(S(=O)(=O)O)c5cc(S(=O)(=O)O)cc(S(=O)(=O)O)c45)ccc3C)c2)c1 | 0.121% [at 42.5 µM] (inactive)
CO[C@@]1(NC(=O)C(C(=O)O)c2ccc(O)cc2)C(=O)N2C(C(=O)O)=C(CSc3nnnn3C)CO[C@@H]21 (stereo not given in full) | 0.82% [at 42.5 µM] (inactive)
CC1OC1C1CCC2(C)OC2C1 (stereo not given) | -0.713% (inactive)
COc1cc2c(cc1OC)-c1cc3ccc(OC)c(OC)c3c[n+]1CC2 | -4.18% (inactive)
c1ccc(Cc2ccccc2)cc1 | -1.1% (inactive)
CC(C)COC(=O)c1ccc(N)cc1 | -1.74% [at 42.5 µM] (inactive)
COc1cccc(OC)c1C(=O)N[C@@H]1C(=O)N2[C@@H]1SC(C)(C)[C@@H]2C(=O)O | 4.69% [at 42.5 µM] (inactive)
CCOC(=O)COc1cc(-n2ncc(C(F)(F)F)c(C)c2=O)c(F)cc1Cl | 0.329% (inactive)

Structure (SMILES) | activation
C=C(C)C(=O)OCC1CCCO1 (stereo not given) | -0.622% (inactive)
N[C@H](C(=O)O)[C@@H](O)c1ccc(O)c(O)c1 | -0.935% [at 42.5 µM] (inactive)
CN(C)C(=O)Oc1cccc([N+](C)(C)C)c1 | -0.694% [at 42.5 µM] (inactive)
O=[N+]([O-])c1ccc(/C=N\O)o1 | 8.45% [at 42.5 µM] (inactive)
CC1=NN(c2cccc(S(=O)(=O)O)c2)C(=O)C1 | 0.522% (inactive)
CN(C)[C@@H]1C(=O)C(C(=O)NCN2CCCC2)=C(O)[C@@]2(O)C(=O)C3=C(O)c4c(O)cccc4[C@@](C)(O)C3C[C@@H]12 (stereo not given in full) | 4.24% [at 42.5 µM] (inactive)
Cc1ccc(C(=O)c2ccc(CC(=O)O)n2C)cc1 | -0.589% [at 42.5 µM] (inactive)
O=C(CO)[C@@H](O)[C@H](O)[C@H](O)CO | 1.37% (inactive)
C=C[Si](OC(C)=O)(OC(C)=O)OC(C)=O | 0.513% (inactive)
CCCCCCCCCC[N+](C)(C)[O-] | -1.24% (inactive)
CC(COc1ccccc1)NN (stereo not given) | 0.642% [at 42.5 µM] (inactive)
CC(C)CC(C)(N)C#N (stereo not given) | 0.476% (inactive)
CN1[C@@H]2CC[C@H]1CC(OC(=O)C(O)c1ccccc1)C2 (stereo not given in full) | 0.49% [at 42.5 µM] (inactive)
Nc1ccn([C@@H]2O[C@H](CO)[C@@H](O)C2O)c(=O)n1 (stereo not given in full) | -5.25% (inactive)
O=C(O)CNC(=O)c1ccc(CO)o1 | 0.0551% (inactive)
CCO[Si](OCC)(OCC)c1ccccc1 | -0.362% (inactive)
c1ccc2sc(SN3CCOCC3)nc2c1 | -1.45% [at 42.5 µM] (inactive)
O=C(O)CCCC[P+](c1ccccc1)(c1ccccc1)c1ccccc1 | 0.26% [at 42.5 µM] (inactive)
CC/C=C\CCOC(C)OCC (stereo not given) | -1.57% [at 42.5 µM] (inactive)
CCCCN(CCC(=O)OCC)C(C)=O | -1.43% (inactive)
